{"source": "PubChem BioAssay (NCI)", "note": "About 83,000 compounds went through this panel and 20% of them were active in at least one assay; those are over-represented in the sample as a whole.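 Results are percent growth after 48 hours of single-concentration exposure. 100 means growth as in untreated cells, lower positive values show inhibition; negative values down to -100 show cell death.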 A number with no mark means an inactive call. Calls of active or inactive are those of the source. Rule for the calls: active = growth percent below 10; inactive = the rest.", "data": [{"system": "MDA-MB-468 breast", "assay": "NCI-60 one-dose screen, 48 h (100 = growth as untreated, 0 = no growth, -100 = all killed)", "conditions": "10 µM unless noted", "values": [{"smiles": "Brc1cccc(-c2nc(-c3ccc4c(c3)OCCO4)co2)c1", "growth": "34.9% [25 µM]"}, {"smiles": "Clc1ccc(C2=NN[C@H](c3cn(-c4ccccc4)nc3-c3ccccc3)C2)cc1", "growth": "57.1%"}, {"smiles": "O=C(O)[C@@H](Cc1ccc2ccccc2c1)NC(=O)n1c2ccccc2c2ccccc21", "growth": "11.9%"}, {"smiles": "CC1(C)OCC(COC(c2ccccc2)(c2ccccc2)c2ccccc2)O1", "note": "(stereo unspecified)", "growth": "109%"}, {"smiles": "C=CCn1c(SCC(=O)Nc2ccc(C(=O)/C=C/c3cc(OC)c(OC)c(OC)c3)cc2)nnc1-c1ccc(OC)cc1", "growth": "-26.5% (active)"}, {"smiles": "O=c1cc(N/N=C/c2ccc(F)cc2)c2cc(Cl)ccc2[nH]1", "growth": "73%"}, {"smiles": "COc1ccc(/C=c2\\sc3n(c2=O)C(c2cc(OC)c(OC)c(OC)c2)C=C(c2ccc(OC)c(OC)c2)N=3)cc1OC", "note": "(stereo unspecified)", "growth": "105%"}, {"smiles": "Cc1cc(Cl)nc(N(CCNc2ccnc3cc(Cl)ccc23)Cc2ccccn2)n1", "growth": "3.86% (active)"}, {"smiles": "CCN(CC)CC(C)(C)C(=O)/C=C/c1ccccc1", "growth": "-15.2% (active)"}, {"smiles": "COc1cc2ncnc3c2cc1OCCCCCN(C)Cc1ccc(Br)cc1N3", "growth": "-26.6% (active)"}, {"smiles": "CCCCCCCCCCCC(=O)NC(C)(C)C(=O)N1CCCC1C(=O)NC(C)(C)C(=O)NC(C)(C)C(=O)N1CCCC1C(=O)NC(C)(C)C(=O)NC(C)(C)C(=O)N1CCCC1C(=O)NC(C)C(=O)NCCC(=O)NC(C)C(=O)NC(C)(C)C(=O)NC(C)(C)C(=O)NC(C)(C)C(=O)NCCC(=O)NC(C)(C)C(=O)NC(C)(C)C(=O)NC(C)(C)C(=O)NC(C)C(=O)NCCC(=O)O", "note": "(stereo unspecified)", "growth": "-88.5% (active)"}]}]}
